High-throughput results from PubChem BioAssay.
The full list was thinned out, with hits kept by preference.
Giardia FBPA inh-1 – inhibitors of Giardia lamblia fructose-1,6-bisphosphate aldolase; 0.71% of 290,000 active; A8B2U2; Potency, µM (series often up to 59.6 µM), inactives show top-dose activity, negative = inhibition, usual class: inhibitors; purified Giardia FBPA; also: potency is read from the fitted curve at half-maximal effect; % is scaled to controls: 0 for no effect and ±100 for the full control effect; nearly all actives have a fitted effect of over 55% in size
Target sequence (A8B2U2 whole entry, looked up): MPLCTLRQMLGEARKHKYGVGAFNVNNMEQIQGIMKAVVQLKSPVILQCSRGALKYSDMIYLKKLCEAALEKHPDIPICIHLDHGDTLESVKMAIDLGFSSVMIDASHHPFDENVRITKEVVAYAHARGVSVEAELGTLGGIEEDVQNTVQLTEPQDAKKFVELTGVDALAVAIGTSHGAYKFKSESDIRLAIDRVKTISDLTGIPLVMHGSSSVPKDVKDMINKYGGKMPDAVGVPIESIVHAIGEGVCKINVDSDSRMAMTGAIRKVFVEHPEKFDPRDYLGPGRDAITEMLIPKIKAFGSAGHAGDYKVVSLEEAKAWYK
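40 nM FBPA preincubated 10 min at RT with compound (up to 57.5 uM final), then substrate plus GAPDH/TPI/NAD/arsenate coupling and diaphorase/resazurin added. Fluorescence read after 20 min at RT, 525/598 nm.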
CHX counter – counter-screen for Shiga toxin inhibitors: cycloheximide protein synthesis inhibition; cell reporter, cycloheximide protein synthesis inhibition counterscreen; max response, %; 12% of 300,000 active; AID 2314; in the data active = max response mostly above about 13%, no sharp cut-off; inactive = mostly below about 14%; also: read at 38.3 µM for the half of the compounds with a filed dose; 0% is about no effect
RE007 growth inh – less growth of the S. pombe RE007 Vpr strain; S. pombe RE007 Vpr strain, BacTiter-Glo ATP luminescence, 24 h; Potency, µM (series often up to 92.2 µM), inactives show at the highest dose activity change, negative = less growth, most hits filed as inhibitors; 0.21% of 360,000 active; AID 651644; active = well fitted falling curve with a large enough effect; inconclusive = small, poorly fitted or top-dose-only effect; inactive = no such curve, though single readings can be large or run the other way; also: potency is read from the fitted curve at half-maximal effect; % is scaled to controls: 0 for no effect and ±100 for the full control effect; nearly all actives have a fitted effect of over 50% in size
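Fission yeast RE007 carrying one integrated HIV-1 vpr copy, seeded at OD 0.01 in PMG+AL medium with 23 nL pinned compound. Grown 24 h at 30 degrees; viability read by BacTiter-Glo luminescence after 5 min.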
Shiga inhibitor – blocks Shiga toxin action in Vero cells; Vero cells, Shiga toxin protein synthesis inhibition reporter; AID 2315; inhibition, % at 38.7 µM; 9.2% of 290,000 active; in the data active = inhibition mostly above about 28%, no sharp cut-off; inactive = mostly below about 43%; also: 0% is about no effect
LmPK inh – LmPK (Leishmania mexicana) enzyme inhibition. Q27686. purified LmPK, Kinase-Glo ATP luminescence, 1 h. Potency, µM (doses to about 57.5 µM), inactives show top-dose activity change, negative = inhibition, hits mostly inhibitors. 0.37% of 290,000 active; also: potency is read from the fitted curve at half-maximal effect; % is scaled to controls: 0 for no effect and ±100 for the full control effect
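qHTS format; LmPK 0.1 nM; substrates PEP 0.5 mM and ADP 0.1 mM. One-hour room-temperature incubation, then coupled luciferase luminescence; 0.5 nM enzyme wells mark activation.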
TbPYK inhibitor – blocks Trypanosoma brucei pyruvate kinase | TbPYK enzyme, Kinase-Glo Plus ATP luminescence, 45 min | 0.12% of 410,000 active | Potency, µM (doses to about 76.8 µM), inactives show at the top dose activity, negative = inhibition, most hits filed as inhibitors | AID 624173; also: potency is read from the fitted curve at half-maximal effect; % is scaled to controls: 0 for no effect and ±100 for the full control effect; nearly all actives have a fitted effect of over 50% in size
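Activity of T. brucei pyruvate kinase was followed by Kinase-Glo Plus luminescence after the enzyme reacted 45 min at room temperature with 130 uM ADP (final) and substrate. Test compounds were added before ADP at multiple concentrations.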
Giardia growth – inhibitors of Giardia lamblia growth; Giardia lamblia trophozoite growth inhibition; shares compounds with Giardia FBPA inh-1; 5% of 1,500 active; Potency, µM (series often up to 57.5 µM), inactives show top-dose activity change, negative = inhibition, actives largely listed as inhibitors;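 also: potency is read from the fitted curve at half-maximal effect; trophozoites exposed to compound for 48 h at 37 °C; % is scaled to controls: 0 for no effect and ±100 for the full control effect; nearly all actives have a fitted effect of over 70% in size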
Mammalian tox – toxic to mammalian cells in Giardia aldolase counter-screen; shares compounds with Giardia FBPA inh-1; mammalian cell viability counter-screen, qHTS; Potency, µM (titrated, usually from 57.5 µM), inactives show at the highest dose viability change, negative = toxicity, most hits filed as inhibitors; 4% of 1,500 active; AID 2786;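 also: Chinese hamster ovary cells used as mammalian cytotoxicity surrogate; viability measured as cellular ATP by luminescence; potency is read from the fitted curve at half-maximal effect; compound exposure lasted 48 h before reading; % is scaled to controls: 0 for no effect and ±100 for the full control effect; nearly all actives have a fitted effect of over 60% in size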
Giardia FBPA inh-2 – confirmation of Giardia fructose-bisphosphate aldolase inhibitors. shares compounds with Giardia FBPA inh-1. purified Giardia aldolase enzyme activity, qHTS. Potency, µM (top dose mostly 57.5 µM), for inactives: at the highest dose activity change, negative = inhibition, usual class: inhibitors. 5% of 1,500 active. AID 2787; also: potency is read from the fitted curve at half-maximal effect; % is scaled to controls: 0 for no effect and ±100 for the full control effect; nearly all actives have a fitted effect of over 45% in size
Rabbit FBPA inh – rabbit FBP aldolase inhibition by Giardia aldolase hits. Potency, µM (highest dose often 57.5 µM), without a hit: at the highest dose activity, negative = inhibition, usual class: inhibitors. Rabbit muscle FBPA enzyme inhibition, selectivity counter-screen. 4% of 1,500 active. shares compounds with Giardia FBPA inh-1. AID 2794; also: potency is read from the fitted curve at half-maximal effect; % is scaled to controls: 0 for no effect and ±100 for the full control effect; nearly all actives have a fitted effect of over 60% in size
Target sequence (P00883 whole entry, looked up): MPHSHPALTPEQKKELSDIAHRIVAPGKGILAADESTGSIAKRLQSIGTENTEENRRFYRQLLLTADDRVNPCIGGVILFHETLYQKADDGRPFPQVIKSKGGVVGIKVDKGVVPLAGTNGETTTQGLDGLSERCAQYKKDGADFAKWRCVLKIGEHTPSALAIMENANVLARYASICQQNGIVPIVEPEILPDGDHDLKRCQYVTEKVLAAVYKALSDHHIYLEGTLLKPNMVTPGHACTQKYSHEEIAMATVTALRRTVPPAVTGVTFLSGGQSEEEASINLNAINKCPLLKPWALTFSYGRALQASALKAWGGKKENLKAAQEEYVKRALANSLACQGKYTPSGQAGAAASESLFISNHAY
GAPDH counter – GAPDH inhibition flagged for Giardia aldolase hits; shares compounds with Giardia FBPA inh-1; Potency, µM (top dose mostly 57.5 µM), inactives show at the top dose activity change, negative = inhibition, actives largely listed as inhibitors; AID 2795; 6% of 1,500 active; GAPDH coupling enzyme counterscreen, biochemical, qHTS; also: potency is read from the fitted curve at half-maximal effect; % is scaled to controls: 0 for no effect and ±100 for the full control effect; nearly all actives have a fitted effect of over 55% in size
Active calls of the source: *; u = inconclusive; x = no result given; [ ] = dose if it differs, or a comment. Unless noted, calls follow the shape of the dose curve; as a rule, active = well fitted curve in the direction sought with a large enough effect; inconclusive = small, poorly fitted or top-dose-only effect, or another doubt; inactive = no such curve, though single readings can be large; an effect the other way counts as inactive or inconclusive.

SMILES	Giardia FBPA inh-1	CHX counter	RE007 growth inh	Shiga inhibitor	LmPK inh	TbPYK inhibitor	Giardia growth	Mammalian tox	Giardia FBPA inh-2	Rabbit FBPA inh	GAPDH counter
COc1ccc(-c2ccc(C(C)=O)cc2)cc1C1C2C=CCCC2(C)C(=O)N1Cc1ccccc1 (stereo not given)	-5%	11	x	17	x	x	x	x	x	x	x
CC(C)N(Cc1nccn1C)C(=O)c1ccc2oc(CCCc3ccccc3)nc2c1	x	4	15%	-8	-11%	2%	x	x	x	x	x
CO/N=C(/C(=O)N[C@@H]1C(=O)N2C(C(=O)O)=CCS[C@H]12)c1cnc(N)s1	16µM*	-3	x	-2	4%	x	-21%	3%	-13%	-8%	-6%
COC(=O)c1cc(=O)c2c(C)nc(C(Cl)(Cl)Cl)nc2[nH]1	20µM*	1	16%	-1	-6%	-11%	-21%	-18%	-3%	-5%	-23%
COc1ccc(NC(=O)Cn2ccn(-c3ccccc3)c(=O)c2=O)cc1	x	x	x	x	x	-3%	x	x	x	x	x
c1ccc2c3c(cc(N4CCOCC4)c2c1)OC1(N2CCOCC2)CCCCC1O3 (stereo not given)	0.56µM*	6	-6%	27	3%	1%	u	-9%	7.1µM*	u	25µM*
S=C(Nc1ccccc1)Nc1ccccc1C#Cc1ccccc1	-5%	x	x	x	x	x	x	x	x	x	x
COc1ccc(N(C)C(=O)NCc2noc3ccc(C)cc23)c(OC)c1	x	x	x	x	x	4%	x	x	x	x	x
O=C(Nc1nnc(C2=COCCO2)o1)c1ccc(S(=O)(=O)N2CCCCC2)cc1	16µM*	-1	5%	-6	2%[11.5 µM]	9%	u	-9%	11%	16%	-1%
CCOc1cc(/C=N/Nc2nnc(C)n2N)ccc1O	16µM*	25*	7%	50*	-1%	2%	-17%	14%	u	u	u
CC(=NNC(=S)Nc1ccccc1)c1ccccn1	x	x	u	x	x	6%	x	x	x	x	x
Cc1nnc(NC(=O)CN2CCN(Cc3ccccc3Cl)CC2)s1	4.5µM*	-3	12%	-5	3%	-3%	-5%[10.4 µM]	-6%	6%	5%	19%
Nc1ccc2oc(-c3cccc4ccccc34)nc2c1	-3%	-2	u	-2	1%	-1%	x	x	x	x	x
Cc1oc2c(c1C(=O)NCc1cccc(Br)c1)C1=NCCN1C=N2	x	x	x	x	x	-7%	x	x	x	x	x
O=C(N/N=C\c1ccccn1)c1ccccc1O	16µM*	33*	-26%	120*	-7%	1%	-23%	u	-4%	-4%	-7%
COc1ccc(C)cc1NC(=O)Cn1c(=O)ccc2cc(S(=O)(=O)N3CCC(C)CC3)ccc21	x	x	x	x	x	2%	x	x	x	x	x
S=C(NCCCN1CCOCC1)Nc1ccc(-c2nc3ccccc3[nH]2)cc1	u	28	-14%	38	-2%	-10%	x	x	x	x	x
CCOc1ccc(N=Nc2ccc(O)c3ncccc23)cc1	-8%	-2	-8%	3	-6%	-6%	17%[38.3 µM]	-25%	u	-8%	-22%
NN1C(=O)/C(=C2/Sc3ccccc3N2CCCS(=O)(=O)O)SC1=S	18µM*	12	5%	33	-9%	-5%	14%[10.4 µM]	15%	11%	8%	-9%
Nn1c(SCC(=O)Nc2ccccc2C(F)(F)F)nncc1=O	20µM*	2	-1%	-8	-7%	-7%	-13%[10.4 µM]	10%	1%	-1%	8%
C[C@@H]1C=C[C@](Cc2ccccc2)(C(=O)NCCN2CCOCC2)N1C(=O)c1ccccc1	2%	x	x	x	x	x	x	x	x	x	x
Cc1cc(Oc2ccc(N)cn2)ccc1Cl	-7%	13	-2%	35	8%	0%	x	x	x	x	x
COc1ccc(-c2nn(CCC(=O)O)cc2/C=N/NC(N)=S)cc1	16µM*	-1	9%	7	-1%	-6%	3%[10.4 µM]	18%	1%	2%	11%
Cc1oc2c(O)c(O)ccc2c(=O)c1-c1ccccc1	11µM*	-2	-3%	-4	-13%	-13%	6%	-1%	-27%	u	-22%
CN(C)CCCNCC(=O)c1c(-c2ccccc2)n(C)c2ccccc12	14µM*	2	-6%	4	-11%	2%	9%	-3%	3%	-1%	5%
CCc1ccc(-c2nn(CC(=O)NC3CCCC3)c3c2cnc2ccc(C)cc23)cc1	x	x	x	x	x	1%	x	x	x	x	x
Cc1nc2nc(-c3ccccc3)[nH]n2c(=O)c1C	u	15	2%	44	-10%	-2%	x	x	x	x	x
O=C(Nc1nnc(-c2ccncc2)o1)c1ccccc1	16µM*	14	2%	26	7%	-23%	8.9µM*	2%	3%	-3%	-4%
